Compounds without any hit were thinned out: in the full panel of roughly 79,000, 15% have a hit. The source made the active and inactive calls. Cut-off read from the data, not from the text of the source: active = growth inhibition above about 70%; inactive = the rest.
Key:
[1] = NCI Yeast Anticancer Drug Screen. Data for the rad52 strain (AID 147);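 note: 0% = growth of vehicle-treated control cultures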; details: S. cerevisiae rad52 mutant growth inhibition, stronger effect = higher value
How it was run: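 Genetically altered yeast (DNA damage repair defect) treated with compound; inhibition calculated relative to vehicle.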

[2] = NCI Yeast Anticancer Drug Screen. Data for the wt1 strain (AID 149);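 note: 0% = growth of vehicle-treated wt1 cultures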; details: S. cerevisiae wt1 strain (SPY 50644) growth inhibition, stronger effect = higher value
How it was run: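 Vehicle-normalised growth inhibition; strain wt1; compound exposure.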

[3] = NCI Yeast Anticancer Drug Screen. Data for the rad50EPP+ strain (AID 151);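 note: 0% = growth of vehicle-treated control cultures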; details: S. cerevisiae rad50 mutant strain, stronger effect = higher value
How it was run: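 Strain rad50EPP+; compound exposure; % growth inhibition vs vehicle.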

[4] = NCI Yeast Anticancer Drug Screen. Data for the mgt1 strain (AID 153); details: S. cerevisiae mgt1 mutant growth inhibition, stronger effect = higher value
How it was run: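 Read-out: yeast growth inhibition vs vehicle control. Strain mgt1, drawn from a panel altered in DNA damage repair or cell cycle control.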

[5] = NCI Yeast Anticancer Drug Screen. Data for the rad50 strain (AID 155);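 note: 0% = growth of vehicle-only cultures of the same strain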; details: S. cerevisiae rad50 strain growth inhibition, stronger effect = higher value
How it was run: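 A DNA repair-deficient yeast mutant serves as the test organism; compound-induced growth inhibition is calculated against vehicle-treated cells.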

[6] = NCI Yeast Anticancer Drug Screen. Data for the mec2-1 strain (AID 157); details: S. cerevisiae mec2-1 strain, stronger effect = higher value
How it was run: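 Cells of the genetically defined mec2-1 yeast strain are incubated with test compound. Inhibition of growth is calculated against vehicle-treated controls.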

[7] = NCI Yeast Anticancer Drug Screen. Data for the rad14 strain (AID 159);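 note: 0% = growth of vehicle-treated control cultures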; details: S. cerevisiae rad14 strain growth inhibition, stronger effect = higher value
How it was run: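 Vehicle-treated cultures served as the baseline for growth inhibition of a DNA repair-mutant yeast strain exposed to each compound.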

[8] = NCI Yeast Anticancer Drug Screen. Data for the sgs1 mgt1 strain (AID 161);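 note: 0% = growth of cultures given vehicle only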; details: S. cerevisiae sgs1 mgt1 strain, stronger effect = higher value
How it was run: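 Genetically altered yeast, compound exposure, growth inhibition relative to vehicle.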

[9] = NCI Yeast Anticancer Drug Screen. Data for the CLN2oe strain (AID 163);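 note: 0% = growth of vehicle-only control cultures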; details: S. cerevisiae CLN2oe strain, stronger effect = higher value
How it was run: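 Strain altered in cell-cycle control, incubated with compound; growth compared to solvent-treated controls.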

[10] = NCI Yeast Anticancer Drug Screen. Data for the cln2 rad14 strain (AID 165);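 note: 0% = growth equal to vehicle treated cultures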; details: S. cerevisiae cln2 rad14 strain, stronger effect = higher value
How it was run: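 The screen exposed genetically defined yeast (cln2 rad14) to test compounds and scored growth inhibition relative to vehicle-treated controls.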

[11] = NCI Yeast Anticancer Drug Screen. Data for the bub3 strain (AID 167); details: S. cerevisiae bub3 mutant strain, stronger effect = higher value
How it was run: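 Inhibition values come from growth of compound-treated mutant yeast normalised to vehicle-treated controls.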

[12] = NCI Yeast Anticancer Drug Screen. Data for the wt2 strain (AID 169);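 note: 0% = growth of vehicle-treated yeast cultures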; details: S. cerevisiae wt2 strain growth inhibition, stronger effect = higher value
How it was run: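 Steps: yeast strain treated with compound; growth recorded; inhibition calculated relative to cultures given vehicle alone.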

[13] = NCI Yeast Anticancer Drug Screen. Data for the mlh1 strain (AID 171);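 note: 0% = growth of vehicle-treated control cultures of the same strain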; details: S. cerevisiae mlh1 strain growth inhibition, stronger effect = higher value
How it was run: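 Yeast screen: mutant strain plus compound, growth scored against vehicle control wells.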

[14] = NCI Yeast Anticancer Drug Screen. Data for the sgs1 strain (AID 173);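 note: 0% = growth of vehicle-only control cultures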; details: S. cerevisiae sgs1 mutant, stronger effect = higher value
How it was run: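 Inhibition of yeast growth served as the measure. The mutant strain was treated with each compound, and growth was normalised to cultures receiving vehicle alone.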

[15] = NCI Yeast Anticancer Drug Screen. Data for the mlh1 rad18 strain (AID 175); details: S. cerevisiae mlh1 rad18 strain growth inhibition, stronger effect = higher value
How it was run: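 Compound-treated yeast growth, normalised to vehicle controls. Strain bears defined DNA repair mutations.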

[16] = NCI Yeast Anticancer Drug Screen. Data for the rad18 strain (AID 177); details: S. cerevisiae rad18 mutant growth inhibition, stronger effect = higher value
How it was run: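 Inhibition values reflect reduced yeast growth compared with vehicle-treated controls, using a strain engineered with a DNA damage repair defect.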

[17] = at 5.0 µM (retest, dose inferred, filed as 0.5)
[18] = at 50.0 µM (retest, dose inferred, filed as 5.0)

Measured: growth inhibition

CCN(CC)CC(=O)c1ccc2cc(Cl)c3ccccc3c2c1
inactive: [1]; at 1.2 µM 14% | [1]; at 3.7 µM 30% | [2]; at 1.2 µM 6% | [2]; at 3.7 µM 17% | [3]; at 1.2 µM 68% | [4]; at 1.2 µM 0% | [4]; at 3.7 µM 13% | [5]; at 1.2 µM 9% | [5]; at 3.7 µM 18% | [5]; [17] 26% | [6]; at 1.2 µM 12% | [6]; at 3.7 µM 24% | [6]; [17] 26% | [7]; at 1.2 µM 6% | [7]; at 3.7 µM 13% | [8]; [17] 42% | [9]; at 1.2 µM 8% | [9]; at 3.7 µM 11% | [10]; [17] 6% | [11]; at 1.2 µM -4% | [11]; at 3.7 µM 3% | [11]; [17] 10% | [12]; at 1.2 µM 7% | [12]; at 3.7 µM 24% | [13]; at 1.2 µM 12% | [13]; at 3.7 µM 23% | [14]; at 1.2 µM 25% | [14]; at 3.7 µM 53% | [15]; [17] 48% | [16]; at 1.2 µM 20% | [16]; at 3.7 µM 42%
active: [1]; at 11.0 µM 99% | [1]; at 33.0 µM 98% | [1]; at 100.0 µM 98% | [2]; at 11.0 µM 99% | [2]; at 33.0 µM 98% | [2]; at 100.0 µM 98% | [3]; at 3.7 µM 85% | [3]; at 11.0 µM 98% | [3]; at 33.0 µM 98% | [3]; at 100.0 µM 98% | [4]; at 11.0 µM 99% | [4]; at 33.0 µM 99% | [4]; at 100.0 µM 99% | [5]; at 11.0 µM 98% | [5]; at 33.0 µM 98% | [5]; [18] 98% | [5]; at 50.0 µM 99% | [5]; at 100.0 µM 98% | [6]; at 11.0 µM 99% | [6]; at 33.0 µM 99% | [6]; [18] 99% | [6]; at 50.0 µM 99.2% | [6]; at 100.0 µM 99% | [7]; at 11.0 µM 99% | [7]; at 33.0 µM 99% | [7]; at 100.0 µM 99% | [8]; [18] 99% | [8]; at 50.0 µM 99.2% | [9]; at 11.0 µM 99% | [9]; at 33.0 µM 98% | [9]; at 100.0 µM 99% | [10]; [18] 99% | [10]; at 50.0 µM 99.2% | [11]; at 11.0 µM 98% | [11]; at 33.0 µM 98% | [11]; [18] 98% | [11]; at 50.0 µM 99.2% | [11]; at 100.0 µM 98% | [12]; at 11.0 µM 99% | [12]; at 33.0 µM 98% | [12]; at 100.0 µM 98% | [13]; at 11.0 µM 99% | [13]; at 33.0 µM 99% | [13]; at 100.0 µM 98% | [14]; at 11.0 µM 99% | [14]; at 33.0 µM 98% | [14]; at 100.0 µM 98% | [15]; [18] 98% | [15]; at 50.0 µM 99.2% | [16]; at 11.0 µM 99% | [16]; at 33.0 µM 98% | [16]; at 100.0 µM 98%

CCS(=O)(=O)Nc1ccc(Nc2c3ccccc3nc3ccccc23)c(OC)c1
active: [1]; at 3.7 µM 82% | [1]; at 11.0 µM 88% | [1]; at 33.0 µM 90% | [1]; at 100.0 µM 93% | [3]; at 33.0 µM 77% | [3]; at 100.0 µM 84% | [5]; at 3.7 µM 79% | [5]; [17] 86% | [5]; at 11.0 µM 86% | [5]; at 33.0 µM 91% | [5]; [18] 99% | [5]; at 100.0 µM 92% | [6]; [18] 96% | [6]; at 100.0 µM 89% | [7]; at 100.0 µM 74% | [8]; [18] 98% | [8]; at 50.0 µM 80.8% | [10]; [18] 84% | [13]; at 100.0 µM 74% | [14]; at 100.0 µM 76% | [15]; [17] 77% | [15]; [18] 97% | [16]; at 100.0 µM 74%
inactive: [1]; at 1.2 µM 62% | [2]; at 1.2 µM -36% | [2]; at 3.7 µM -42% | [2]; at 11.0 µM -38% | [2]; at 33.0 µM -4% | [2]; at 100.0 µM 62% | [3]; at 1.2 µM -1% | [3]; at 3.7 µM 17% | [3]; at 11.0 µM 48% | [4]; at 1.2 µM -28% | [4]; at 3.7 µM -35% | [4]; at 11.0 µM -28% | [4]; at 33.0 µM 3% | [4]; at 100.0 µM 64% | [5]; at 1.2 µM 51% | [5]; at 50.0 µM 24.7% | [6]; at 1.2 µM -42% | [6]; at 3.7 µM -32% | [6]; [17] 12% | [6]; at 11.0 µM 7% | [6]; at 33.0 µM 69% | [6]; at 50.0 µM 11.8% | [7]; at 1.2 µM -40% | [7]; at 3.7 µM -36% | [7]; at 11.0 µM -26% | [7]; at 33.0 µM 5% | [8]; [17] 49% | [9]; at 1.2 µM -8% | [9]; at 3.7 µM -35% | [9]; at 11.0 µM -2% | [9]; at 33.0 µM 29% | [9]; at 100.0 µM 59% | [10]; [17] 43% | [10]; at 50.0 µM 53.4% | [11]; at 1.2 µM -50% | [11]; at 3.7 µM -32% | [11]; [17] 42% | [11]; at 11.0 µM -36% | [11]; at 33.0 µM 3% | [11]; [18] 65% | [11]; at 50.0 µM 50.5% | [11]; at 100.0 µM 67% | [12]; at 1.2 µM -47% | [12]; at 3.7 µM -47% | [12]; at 11.0 µM -42% | [12]; at 33.0 µM -1% | [12]; at 100.0 µM 56% | [13]; at 1.2 µM -57% | [13]; at 3.7 µM -33% | [13]; at 11.0 µM -24% | [13]; at 33.0 µM 17% | [14]; at 1.2 µM -14% | [14]; at 3.7 µM -11% | [14]; at 11.0 µM -7% | [14]; at 33.0 µM 36% | [15]; at 50.0 µM 36% | [16]; at 1.2 µM -21% | [16]; at 3.7 µM -12% | [16]; at 11.0 µM -18% | [16]; at 33.0 µM 23%

Source: PubChem BioAssay (NCI)
